Laboratory results: PubChem BioAssay (Tox21)
Records with an inconclusive call do not appear. The source made the active and inactive calls. Unless noted, calls come from the whole dose curve.

Experiments:
[1] = Nuclear factor erythroid 2-related factor 2/antioxidant responsive element (Nrf2/ARE) small molecule agonists: qHTS cell viability counter screen in human keratinocytes (AID 1919968; active = well fitted curve in the direction sought with a large enough effect in the repeat runs; an effect the other way counts as inactive or inconclusive; note: nearly all actives have a fitted effect of over 55% in size; note: potency is the fitted concentration of half-maximal effect)
Procedure, shortened: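 In human HaCaT keratinocytes stably expressing an ARE-driven luciferase, compound exposure lasted 23 h at 37 C under 5% CO2. Viable cells are quantified with a protease-based fluorogenic reagent (CellTiter-Fluor) read 1 h after addition.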

[2] = Nuclear factor erythroid 2-related factor 2/antioxidant responsive element (Nrf2/ARE) small molecule agonists: luciferase reporter gene qHTS assay in human keratinocytes (AID 1919969); note: nearly all actives have a fitted effect of over 35% in size; note: potency is the fitted concentration of half-maximal effect
[3] = target: Gonadotropin-releasing hormone receptor (Homo sapiens) (UniProt P30968); assay: Human gonadotropin-releasing hormone receptor (GnRHR) small molecule agonists, calcium flux assay in GnRHR-HEK293 cells (AID 1920063); note: nearly all actives have a fitted effect of over 35% in size; note: potency is the fitted concentration of half-maximal effect
Procedure, shortened: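 Intracellular calcium rise is the read-out: engineered human GnRHR HEK293 cells, dye-loaded, are exposed to DMSO-dissolved compounds and fluorescence at Ex/Em 480/540 is tracked for 3 min.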

[4] = target: KiSS-1 receptor (Homo sapiens) (UniProt Q969F8); assay: Human kisspeptin (KISS1R) small molecule agonists, calcium flux assay in KISS1R-HEK293 cells (AID 1920064; active = well fitted curve in the direction sought with a large enough effect in the repeat runs; an effect the other way counts as inactive or inconclusive)
Procedure, shortened: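 Concentration-response testing used 15 concentrations in triplicate on human KISS1R-expressing HEK293 cells. Calcium-dependent fluorescence (Ex/Em 480/540) was followed kinetically for 3 min after compound transfer.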

[5] = G protein-coupled receptor (GPCR) small molecule agonists, calcium flux assay: HEK293 wild type cell line counter screen (AID 1920065)
Procedure, shortened: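 Fluorescence intensity signals activation. After overnight (18 h) culture and a 1 h calcium dye load at 37 C, compounds are added by pin tool and the plate read at 480/540 nm for 3 min in 1 s steps.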

[6] = p53 small molecule agonists, cell-based qHTS assay with human liver microsomes: qHTS cell viability counter screen (AID 1963579); note: nearly all actives have a fitted effect of over 45% in size
Procedure, shortened: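 Luminescent CellTiter-Glo read-out, 30 min at room temperature, gauged cytotoxicity in p53RE-bla cells exposed 16 h at 37 C to DMSO-dissolved compounds with metabolic activation by human liver microsomes and NADPH, each 0.5 mg/mL final.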

[7] = p53 small molecule agonists, cell-based qHTS assay with rat liver microsomes: qHTS cell viability counter screen (AID 1963580); note: nearly all actives have a fitted effect of over 45% in size; note: potency is the fitted concentration of half-maximal effect
Procedure, shortened: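 Counter screen for cytotoxicity under metabolic activation: rat liver microsomes and NADPH, 0.5 mg/mL final each, added with compounds to p53RE-bla HCT-116 cells; 16 h at 37 C, then ATP luminescence read.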

[8] = p53 small molecule agonists, cell-based qHTS assay: qHTS cell viability counter screen (AID 1963581); note: nearly all actives have a fitted effect of over 45% in size; note: potency is the fitted concentration of half-maximal effect
Procedure, shortened: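 Luminescence from CellTiter-Glo, reflecting ATP content, serves as the cytotoxicity measure; it is taken after the 2 h reporter substrate step in HCT-116 p53RE-bla cells dosed for 16 h at 37 C.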

[9] = target: 5-hydroxytryptamine receptor 2A (Homo sapiens) (UniProt P28223); assay: 5-hydroxytryptamine receptor 2A (HTR2A) small molecule antagonists, cell-based qHTS assay (AID 1963586); note: nearly all actives have a fitted effect of over 45% in size
Procedure, shortened: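 CHO cells stably expressing human HTR2A were plated for 18 h at 37 C, then loaded with calcium dye for 1 h. Compounds were preincubated 5 min at room temperature before DOI (4 nM solution) was added. Kinetic fluorescence was read for 3 min.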

[10] = target: 5-hydroxytryptamine receptor 2A (Homo sapiens) (UniProt P28223); assay: 5-hydroxytryptamine receptor 2A (HTR2A) small molecule agonists, cell-based qHTS assay (AID 1963587); note: nearly all actives have a fitted effect of over 30% in size
Procedure, shortened: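 HTR2A-CHO cells, plated 18 h at 37 C/5% CO2, dye-loaded 1 h at 37 C; compounds in DMSO added by pin tool (agonist mode). Intracellular calcium flux read as kinetic fluorescence on FDSS over 2 min at 1 s intervals.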

[11] = target: Muscarinic acetylcholine receptor M1 (Homo sapiens) (UniProt P11229); assay: Cholinergic receptor muscarinic 1 (CHRM1) small molecule agonists, cell-based qHTS assay (AID 1963589); note: nearly all actives have a fitted effect of over 35% in size; note: potency is the fitted concentration of half-maximal effect
Procedure, shortened: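 Fluorescent calcium dye reports M1 activation in stably transfected CHO cells. Compounds, 15 concentrations, added after 1 h dye loading at 37 C; kinetic reading at 1 sec intervals.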

[12] = cAMP Responsive Elements (CRE) small molecule antagonists, cell-based qHTS assay (AID 1963591; active = well fitted inhibition curve with a large enough effect in the signal ratio in the repeat runs, not every such curve was filed as active; the % refers to the signal ratio; note: potency is the fitted concentration of half-maximal effect)
Procedure, shortened: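 Stimulation used NKH477 at a final 0.25 uM for 3 h in compound-treated CRE-bla HEK293T cells, seeded 18 h beforehand. Reporter activity was measured with LiveBLAzer B/G FRET substrate after 2 h at room temperature.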

[13] = target: Beta-2 adrenergic receptor (Homo sapiens) (UniProt P07550); assay: Adrenergic beta2 receptor (ADRB2) small molecule agonists, cell-based qHTS assay (AID 1963593);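 note: CHO cells stably overexpressing human ADRB2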
Procedure, shortened: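 CHO cells stably over-expressing ADRB2 were plated overnight at 37C, then dosed with compounds plus a stimulation mix containing 100uM IBMX and 25uM Ro-20-1724 for 0.5hr at room temperature. cAMP was measured by HTRF competition, 1hr.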

[14] = target: D(2) dopamine receptor (Homo sapiens) (UniProt P14416); assay: Dopamine D2 receptor (DRD2) small molecule agonists, cell-based qHTS assay (AID 1963594); note: nearly all actives have a fitted effect of over 35% in size
Procedure, shortened: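 HEK293 cells stably expressing DRD2 were cultured 24 h at 37 C, then given Ro20-1724 (0.1 mM final) and compounds for 10 min at room temperature. NKH477 (200nM) was then added for 30 min. cAMP was read by HTRF.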

[15] = target: D(2) dopamine receptor (Homo sapiens) (UniProt P14416); assay: Dopamine D2 receptor (DRD2) small molecule antagonists, cell-based qHTS assay (AID 1963595; active = well fitted inhibition curve with a large enough effect in the signal ratio in the repeat runs, with a control signal flat; the % refers to the signal ratio)
Procedure, shortened: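 HEK293 cells stably expressing DRD2, preincubated with 0.1 mM Ro20-1724 and compounds 10 min, were stimulated with 200 nM NKH477 plus 12 nM quinpirole for 30 min at room temperature; cAMP measured by HTRF (665/620 nm).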

[16] = target: Muscarinic acetylcholine receptor M1 (Homo sapiens) (UniProt P11229); assay: Cholinergic receptor muscarinic 1 (CHRM1) small molecule antagonists, cell-based qHTS assay (AID 1963588); note: nearly all actives have a fitted effect of over 40% in size
Procedure, shortened: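 Compounds were tested at 15 concentrations in three independent runs. Dye-loaded CHRM1-CHO cells were exposed 5 min at room temperature before stimulation by acetylcholine added at 50nM. Intracellular calcium was read kinetically on FDSS for 3 min.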

[17] = target: Beta-2 adrenergic receptor (Homo sapiens) (UniProt P07550); assay: Adrenergic beta2 receptor (ADRB2) small molecule antagonists, cell-based qHTS assay (AID 1963592); note: series mostly up to about 92 µM; nearly all actives have a fitted effect of over 50% in size
Procedure, shortened: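 Assay format: CHO-ADRB2 cells, 18-20hr seeding at 37C/5% CO2, then compound plus 1nM isoproterenol agonist mix for 0.5hr RT. Homogeneous time-resolved fluorescence cAMP detection after 1hr, expressed as 665/615 nm ratio.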

[18] = cAMP Responsive Elements (CRE) small molecule agonists, cell-based qHTS assay (AID 1963590)
Procedure, shortened: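 Compound exposure lasted 3 h at 37 C/5% CO2 in CRE-bla HEK 293T cells grown in assay medium with 10% dialyzed FBS and 25 mM HEPES. Reporter signal came from LiveBLAzer B/G FRET substrate, 2 h, room temperature.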

Measured: Potency

Beta-2 adrenergic receptor (Homo sapiens), sequence (P07550 whole entry, looked up): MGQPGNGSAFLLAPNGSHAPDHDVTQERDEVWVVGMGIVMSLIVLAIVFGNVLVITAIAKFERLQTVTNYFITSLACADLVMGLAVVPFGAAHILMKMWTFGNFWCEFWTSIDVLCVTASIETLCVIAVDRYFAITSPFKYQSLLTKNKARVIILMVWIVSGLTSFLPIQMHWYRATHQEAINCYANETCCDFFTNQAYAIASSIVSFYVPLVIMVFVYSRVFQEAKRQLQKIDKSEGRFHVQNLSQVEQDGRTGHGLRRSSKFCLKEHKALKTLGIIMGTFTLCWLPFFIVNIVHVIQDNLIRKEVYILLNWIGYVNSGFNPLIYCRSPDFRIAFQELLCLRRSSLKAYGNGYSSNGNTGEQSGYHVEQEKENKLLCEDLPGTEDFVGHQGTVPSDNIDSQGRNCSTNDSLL
Muscarinic acetylcholine receptor M1 (Homo sapiens), sequence (P11229 whole entry, looked up): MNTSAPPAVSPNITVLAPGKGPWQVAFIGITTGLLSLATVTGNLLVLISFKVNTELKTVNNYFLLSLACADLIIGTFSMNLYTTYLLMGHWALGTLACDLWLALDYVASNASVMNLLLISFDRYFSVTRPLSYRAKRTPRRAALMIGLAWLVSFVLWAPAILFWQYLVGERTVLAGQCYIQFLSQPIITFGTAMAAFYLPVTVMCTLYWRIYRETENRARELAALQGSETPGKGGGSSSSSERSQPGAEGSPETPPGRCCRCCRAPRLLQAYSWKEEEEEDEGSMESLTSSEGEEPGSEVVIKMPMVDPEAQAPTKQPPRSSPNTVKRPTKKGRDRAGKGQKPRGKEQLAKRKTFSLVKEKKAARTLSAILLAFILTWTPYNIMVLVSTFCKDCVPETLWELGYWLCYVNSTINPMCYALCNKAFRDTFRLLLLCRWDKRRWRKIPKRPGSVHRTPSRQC
Gonadotropin-releasing hormone receptor (Homo sapiens), sequence (P30968 whole entry, looked up): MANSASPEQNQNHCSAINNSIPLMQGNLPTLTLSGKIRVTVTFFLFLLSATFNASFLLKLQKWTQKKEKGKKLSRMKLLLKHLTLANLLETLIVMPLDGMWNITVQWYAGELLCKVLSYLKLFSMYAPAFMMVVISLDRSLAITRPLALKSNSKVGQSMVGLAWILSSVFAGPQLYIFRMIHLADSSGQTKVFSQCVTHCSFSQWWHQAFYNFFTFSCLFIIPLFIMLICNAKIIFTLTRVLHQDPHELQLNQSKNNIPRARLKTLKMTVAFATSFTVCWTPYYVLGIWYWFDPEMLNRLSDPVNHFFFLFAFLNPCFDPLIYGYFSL
5-hydroxytryptamine receptor 2A (Homo sapiens), sequence (P28223 whole entry, looked up): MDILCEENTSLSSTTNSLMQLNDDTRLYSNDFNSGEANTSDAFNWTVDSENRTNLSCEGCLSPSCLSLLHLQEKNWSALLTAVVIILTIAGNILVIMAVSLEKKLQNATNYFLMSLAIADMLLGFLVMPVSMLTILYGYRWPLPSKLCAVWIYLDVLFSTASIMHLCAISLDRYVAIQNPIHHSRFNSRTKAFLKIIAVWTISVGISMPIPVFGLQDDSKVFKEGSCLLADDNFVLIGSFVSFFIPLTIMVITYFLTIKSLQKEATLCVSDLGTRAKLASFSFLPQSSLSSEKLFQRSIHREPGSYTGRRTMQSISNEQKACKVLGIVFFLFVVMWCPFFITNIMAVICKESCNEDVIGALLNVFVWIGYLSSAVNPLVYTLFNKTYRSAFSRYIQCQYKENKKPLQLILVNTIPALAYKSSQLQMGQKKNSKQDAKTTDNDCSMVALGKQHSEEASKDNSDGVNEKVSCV
KiSS-1 receptor (Homo sapiens), sequence (Q969F8 whole entry, looked up): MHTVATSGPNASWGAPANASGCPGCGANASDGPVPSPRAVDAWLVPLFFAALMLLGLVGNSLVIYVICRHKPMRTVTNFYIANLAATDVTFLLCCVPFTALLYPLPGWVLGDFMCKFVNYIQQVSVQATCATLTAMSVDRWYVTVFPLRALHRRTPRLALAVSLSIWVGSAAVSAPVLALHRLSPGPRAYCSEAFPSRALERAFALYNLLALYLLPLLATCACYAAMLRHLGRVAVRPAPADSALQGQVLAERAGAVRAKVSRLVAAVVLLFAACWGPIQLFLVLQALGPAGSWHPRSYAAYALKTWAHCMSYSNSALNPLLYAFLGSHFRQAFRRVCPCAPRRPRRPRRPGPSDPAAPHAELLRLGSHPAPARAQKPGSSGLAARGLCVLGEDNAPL
D(2) dopamine receptor (Homo sapiens), sequence (P14416 whole entry, looked up): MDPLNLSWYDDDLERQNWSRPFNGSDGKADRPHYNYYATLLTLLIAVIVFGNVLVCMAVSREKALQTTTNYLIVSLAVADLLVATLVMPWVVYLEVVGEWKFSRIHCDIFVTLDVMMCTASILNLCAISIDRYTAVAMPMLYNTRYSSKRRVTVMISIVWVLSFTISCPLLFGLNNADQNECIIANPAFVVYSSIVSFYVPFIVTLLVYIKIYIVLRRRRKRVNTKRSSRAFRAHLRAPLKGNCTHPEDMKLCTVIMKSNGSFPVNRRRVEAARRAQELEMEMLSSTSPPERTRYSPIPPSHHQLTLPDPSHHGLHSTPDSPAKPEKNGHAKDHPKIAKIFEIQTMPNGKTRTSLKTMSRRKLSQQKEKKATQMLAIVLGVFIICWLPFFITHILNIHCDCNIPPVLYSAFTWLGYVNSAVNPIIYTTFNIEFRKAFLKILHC

CC(C)(C)N(NC(=O)c1ccc(Cl)cc1)C(=O)c1ccccc1
inactive: [1] | [2] | [3] | [4] | [5] | [6] | [7] | [8] | [9] | [10] | [11] | [12] | [13] | [14] | [15]

CCC1(C2=NCCN2)Cc2ccccc2O1 (centres undefined)
inactive: [1] | [2] | [3] | [4] | [5] | [6] | [7] | [8] | [9] | [10] | [16] | [11] | [12] | [13] | [15]

CCCC[N+](=O)[O-]
inactive: [1] | [2] | [3] | [4] | [5] | [6] | [7] | [8] | [9] | [10] | [16] | [11] | [12] | [17] | [14] | [15]

CCCCN(CCCC)C(=S)[S-].CCCCN(CCCC)C(=S)[S-].[Zn+2]
inactive: [4] | [5] | [6] | [9] | [17] | [14] | [15]
active: [1] 6.11 µM | [2] 1.93 µM | [3] 17.4 µM | [7] 3.63 µM | [8] 25.7 µM | [11] 19.5 µM | [12] 21.7 µM

O=C(Nc1ccc(F)cc1F)c1cccnc1Oc1cccc(C(F)(F)F)c1
inactive: [1] | [2] | [3] | [4] | [5] | [6] | [7] | [8] | [9] | [10] | [16] | [11] | [17] | [14]

CCCCOC(=O)c1ccccc1N
inactive: [1] | [2] | [3] | [4] | [5] | [6] | [7] | [8] | [9] | [16] | [11] | [17] | [14] | [15]
active: [12] 61.4 µM

N#Cc1c2ccccc2cc2ccccc12
inactive: [1] | [2] | [3] | [4] | [5] | [6] | [7] | [8] | [9] | [10] | [16] | [11] | [17]

ClCc1ccccc1Cl
inactive: [1] | [2] | [3] | [4] | [5] | [6] | [7] | [8] | [10] | [16] | [11] | [18] | [12] | [17] | [13] | [14] | [15]
